Source: PubChem BioAssay (NCI)
About 83,000 compounds went through this panel and 20% of them were active in at least one assay; those are over-represented in the sample as a whole.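 A percent growth of 40 corresponds to 60% growth inhibition; 0 means no net growth; -100 means all cells died. Active threshold: below 10.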 A number with no mark means an inactive call. The source made the active and inactive calls.

system: HL-60(TB) leukemia; test: NCI-60 one-dose screen, 48 h (100 = growth as untreated, 0 = no growth, -100 = all killed); conditions: 10 µM unless noted

In order of rising growth:
1. COC(=O)c1ccc(C(=Nc2ccc(N(C)C(=O)CN3CCN(C)CC3)cc2)c2c(O)[nH]c3ccc(C(=O)OC)cc23)cc1  14.4%
2. O=C1/C(=C/c2ccc(-c3cccc(C(F)(F)F)c3)o2)SC(=S)N1CCc1ccc(O)cc1  35.7%
3. Nc1cccc(-c2ccc(COc3ccc(CC4SC(=O)NC4=O)cc3)cc2)c1 (configuration not stated)  43.4%
4. COc1cc(/C=C2\C(=O)Nc3cc(C)c(O)cc32)cc(OC)c1OC  46.7%
5. O=C(CC(C(=O)c1ccccc1)N1CCOCC1)c1ccccc1 (configuration not stated)  55.4%
6. CCCCCC/C=N/Nc1ccc([N+](=O)[O-])cn1  62.5%
7. CCOC(=O)CNC(=O)Sc1ccc(C(C)(C)C)cc1  64.4%
8. COc1cc(/C=C2\SC(=S)N(/C=C/c3nc4ccccc4[nH]c3=O)C2=O)cc(OC)c1OC  70%
9. Cc1nc(Nc2cccc(NC(=O)Nc3ccc(Cl)cc3)c2)c2ccccc2n1  78.6%
10. COc1ccc(NC(=O)Cn2c(=O)sc3c(-c4ccc(Cl)cc4)cc(-c4ccc(Cl)cc4)nc32)cc1  80%
11. Cc1ccc(Cl)cc1NC(=O)c1sc2nc3c(cc2c1N)C(=O)CCC3  82.2%
12. O=C(Nc1ccc(Cl)cc1)Nc1nc2ccc(OC(F)(F)F)cc2o1  83.3%
13. CN1CCN(c2nc(-c3cccnc3)nc3sc4c(c23)CCCCCC4)CC1  87.2%
14. CN(C)c1ccc(/C=C/C(=O)c2ccc(NC(N)=O)cc2)cc1  87.3%
15. C/C=C/C1OCC(CC)C(CCC)O1 (configuration not stated)  88.1%
16. O=C1C(Cl)=C(N=Nc2c(Cl)c(O)c3ccccc3c2O)C(=O)c2ccccc21  90.7%
17. CC(C)CCC[C@@H](C)[C@H]1CC[C@H]2[C@@H]3CC=C4N(c5ccccc5)C(=O)CC[C@]4(C)[C@H]3CC[C@]12C  90.9%
18. CN1C(=O)/C(=C/c2ccc(C(=O)Nc3ncc(Cc4cc(Cl)ccc4Cl)s3)cc2)SC1=S  91%
19. CC1=CC(=O)OC1C/C=C(\C)CCC1[C@@]2(C)CCC[C@@](C)(C(=O)O)C2CC[C@@]1(C)O (some centres not stated)  95.8%
20. Nc1[nH]nc2nc(-c3ccccc3)n3c4ccccc4nc3c12  97.5%
21. COc1ccc(C2=C(CN)C(O)NC(=NCC(=O)c3ccc4ccccc4c3)N2)cc1 (configuration not stated)  97.9%
22. COC(=O)CNS(=O)(=O)c1ccc2c(c1)Cc1cc(S(=O)(=O)NCC(=O)OC)ccc1-2  98.5%
23. COc1ccc(CNc2nc3ccccc3c3c(=O)c4ccccc4sc23)cc1OC  98.9%
24. Cc1ccc2nc(NC(=O)CSc3nc(-c4ccccc4)c(C#N)c(=O)n3Cc3ccccc3)sc2c1  100%
25. O=[N+]([O-])c1ccc(S(=O)(=O)OCCCCOS(=O)(=O)c2ccc([N+](=O)[O-])cc2)cc1  101%
26. CCCCC1COc2cccc3c(SCC(=O)N(C)c4cccc(Cl)c4)cc[n+]1c23 (configuration not stated)  102%
27. CCCCCCCCCCCCCCCCCC(=O)OCCCCCCCCCCCCC  112%
28. CCOC(=O)C1=C(C)n2nc(CC#N)c(C#N)c2NC1c1ccc(CC)cc1 (configuration not stated)  115%

For `C/C(=N\NC(=S)N1CC2CCC(CC2)C1)c1ccccn1`, the growth was -22.4% (active).
In the case of `CC(C)(C)[Si](C)(C)OC1[C@@H](O[Si](C)(C)C(C)(C)C)[C@@H](CNC(=O)NC(=O)CCl)O[C@H]1n1cnc2c(NC(=O)Nc3ccccc3)ncnc21` (some centres not stated), the growth is reported as -73.1% (active).
`COc1ccc(N/N=C/c2cn(-c3ccc(C(=O)O)cc3)nc2-c2cc3ccccc3oc2=O)cc1` was tested, and the growth was 8.19% (active).
In the case of `Cc1cc2cccnc2c2ncccc12`, the growth is reported as -11.4% (active).
In the case of `COc1ccc(-c2cc(/C=C/C(=O)c3ccc(OC)c(OC)c3)[nH]n2)cc1`, the growth is reported as -43.7% (active).
`NC(=O)c1c(NC(=O)c2ccccc2)sc2c1CCC(=O)C2` was tested, and the growth was -6.87% (active).
In the case of `COc1ccc(C(=O)c2cc3c(N)c(C(=O)Nc4cccc(Br)c4C)sc3nc2C)cc1`, the growth is reported as -58.7% (active).
In the case of `CN(C)CCOc1cccc(NC2=C(Cl)C(=O)C(Nc3cccc(OCCN(C)C)c3)=C(Cl)C2=O)c1`, the growth is reported as -51% (active).
In the case of `O=C1c2ccc3c4c(ccc(c24)C(=O)N1CCNCc1ccccc1)C(=O)N(CCNCc1ccccc1)C3=O`, the growth is reported as -34.6% (active).
